# From PubChem BioAssay (NCI)
# About 83,000 compounds went through this panel and 20% of them were active in at least one assay; those are over-represented in the sample as a whole.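 Assay: single dose, 48 h. Readout: percent growth (0 = no net growth; negative = cell death). Active: <10.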 A number with no mark means an inactive call. Active and inactive are the calls of the source.
# How the values were obtained:
# Experiment in all cases: NCI-60 one-dose screen, 48 h (100 = growth as untreated, 0 = no growth, -100 = all killed)
# Conditions in all cases: 10 µM unless noted
# [1] = test system: NCI-H23 lung
# [2] = test system: NCI-H226 lung
# [3] = test system: NCI-H322M lung
# [4] = test system: HOP-62 NSCLC
# [5] = test system: NCI-H460 lung
# [6] = test system: HOP-92 NSCLC
# [7] = test system: NCI-H522 lung
# [8] = test system: A549/ATCC NSCLC
# [9] = test system: 786-0 renal
# [10] = test system: COLO 205 colon
# [11] = test system: DU-145 prostate
# [12] = test system: K-562 leukemia
# [13] = test system: MALME-3M melanoma
# [14] = test system: MDA-MB-231 breast
# [15] = test system: RXF 393 renal
# [16] = test system: SF-268 CNS
# [17] = test system: SF-295 CNS
# [18] = test system: SF-539 CNS
# [19] = test system: UACC-257 melanoma
# [20] = test system: M14 melanoma
Structure (SMILES),growth [1],growth [2],growth [3],growth [4],growth [5],growth [6],growth [7],growth [8],growth [9],growth [10],growth [11],growth [12],growth [13],growth [14],growth [15],growth [16],growth [17],growth [18],growth [19],growth [20]
[O-][n+]1ccccc1CCN(O)CCc1cccc[n+]1[O-],97.1%,85.7%,96.5%,94.1%,115%,86.8%,81.5%,101%,101%,104%,111%,106%,99.5%,97.8%,113%,101%,103%,87%,106%,94.5%
O=C1CCC(NC(=S)Nc2ccccc2)N1 (stereo not given),91.2%,103%,99.5%,109%,115%,102%,92.8%,101%,105%,120%,112%,97.5%,99.6%,109%,117%,104%,110%,105%,104%,110%
c1ccc(-c2nn(-c3ccccc3)[n+](-c3cccc4ccccc34)n2)cc1,1.91% (active),26.9%,42.2%,41.7%,1.82% (active),-13.2% (active),-8.34% (active),23.4%,42.5%,3.41% (active),29.1%,8.3% (active),-38.7% (active),31.5%,30.8%,26.4%,16.8%,25.6%,17.5%,27.6%
CCCCCCOc1ccc(C(=N)N(CCCC)CCCC)c2ccccc12,-94.6% (active),-70.5% (active),-93.6% (active),-89% (active),-57.7% (active),-81.7% (active),-84.6% (active),-83.1% (active),-94% (active),-79.9% (active),-92.4% (active),-42.3% (active),-82.7% (active),-89.7% (active),-94.5% (active),-84.4% (active),-89.1% (active),-92.8% (active),-85.5% (active),-96.1% (active)
CCOc1cc(CNc2ccc(N3CCOCC3)c(C(=O)O)c2)ccc1OC,100%,93.4%,94.8%,103%,102%,110%,99.3%,93%,112%,104%,101%,101%,105%,92.3%,99.3%,97.8%,104%,104%,93.9%,96.5%
C=C1C(=O)O[C@H]2[C@H]1CC/C(CNC(=O)/C=C/c1ccc(Br)cc1)=C\CC[C@@]1(C)O[C@@H]21,-9.66% (active),12.3%,39.6%,41.2%,4.75% (active),-26.2% (active),-71.2% (active),14.2%,-63.4% (active),-64.9% (active),-98.7% (active),0.48% (active),-78% (active),-80.6% (active),-89.2% (active),-29.4% (active),49.6%,-91.7% (active),-40.5% (active),-72.4% (active)
CCSc1ccc2c(c1)N(CCCN1CCN(C)CC1)c1ccccc1S2,74.2%,90.5%,73.1%,69.8%,9.17% (active),20.3%,70.3%,53.6%,43.2%,-62.1% (active),56.3%,-20.9% (active),-61.6% (active),16.5%,18.6%,55.8%,35.4%,63.2%,-69.8% (active),-86.9% (active)
O=C(Nc1ccc2cc3ccc(NC(=O)NC4CCCCC4)cc3nc2c1)NC1CCCCC1,87.5%,97.7%,104%,89.2%,103%,99.8%,103%,101%,60.1%,100%,97.3%,16.8%,106%,101%,15.7%,68.1%,45.6%,50.1%,99.8%,90.5%
O=C(NNc1nc(Cl)nc(N2CCN(C(c3ccccc3)c3ccccc3)CC2)n1)c1ccccc1,-9.53% (active),48%,32%,47.6%,86.3%,52.2%,-68.3% (active),98.7%,70.5%,24.1%,46.6%,-38.8% (active),-14.4% (active),-54.3% (active),-47.1% (active),63.1%,92.3%,-33% (active),-1.56% (active),10.5%
C=C1C(=O)O[C@H]2[C@H]1CC/C(COC(=O)NCCc1c[nH]c3ccc(Cl)cc13)=C\CC[C@@]1(C)O[C@@H]21,13.8%,30.7%,81.6%,64.6%,17.5%,-71% (active),-80.1% (active),56.5%,-78.7% (active),-70.9% (active),-87.8% (active),-13.2% (active),-84.4% (active),-70.5% (active),-93.6% (active),-71% (active),75.4%,-63.8% (active),-11.6% (active),-54.8% (active)
N#Cc1cc(-c2nc3ccccc3s2)c(=O)n(NS(=O)(=O)c2ccc(Cl)cc2)c1N,94.9%,80.8%,102%,89.6%,105%,98.6%,96.3%,117%,105%,122%,110%,96.7%,105%,87.2%,109%,97.8%,110%,93.9%,111%,97.5%
COC(=O)C(c1ccccc1)C(CC(=O)c1ccccc1)c1ccccc1 (stereo not given),78.3%,75.1%,75.6%,91.4%,109%,62.6%,61.9%,95.4%,106%,105%,95.8%,73.1%,69.7%,98.1%,80.9%,83.8%,79.9%,98.6%,101%,103%
CN(C)C(C(N)=O)c1ccc(Cl)cc1 (stereo not given),104%,103%,103%,99.6%,109%,71.4%,96.1%,96.6%,96.1%,110%,107%,98.8%,103%,98.3%,118%,102%,100%,99.5%,95.5%,96.7%
Clc1ccc2c(c1)c(-c1ccccc1)nc1nncn12,98.6%,114%,114%,105%,117%,119%,93.1%,106%,94.2%,115%,112%,119%,113%,119%,135%,95.6%,101%,95.1%,115%,110%
COc1ccc(-n2cc(-c3cc(OC)c(OC)c(OC)c3)n(C(C)=O)c2=O)cc1,95%,94.6%,78.8%,126%,109%,85.7%,77.4%,99.8%,64.5%,91.5%,109%,92.9%,79.4%,86.4%,111%,94.7%,82.1%,90.2%,90.3%,111%
O=C(CCN1CCCC1)Nc1ccc2c(NCc3ccc(F)cc3)c3ccccc3nc2c1,-39.8% (active),4% (active),-4.47% (active),-1.6% (active),-63.4% (active),-8.01% (active),-50.1% (active),-37.6% (active),6.33% (active),-62.5% (active),-38.4% (active),0.876% (active),-90.4% (active),-17.1% (active),-15.8% (active),-3.64% (active),22.8%,3.09% (active),-3.51% (active),-25% (active)
